Article PMC7819943, “Rice protein-binding microarrays: a tool to detect cis-acting elements near promoter regions in rice”
Over roughly 68,000 sequences, “fluorescence intensity (a.u.)” has its median near 9,100; the highest 2% begin near 16,000. The full list was thinned out, with the highest values kept by preference.

biological target: OsWRKY34 (Oryza sativa, UniProt Q0JBA9 1-250); experiment: protein-binding microarray (RPBM); PBS, 2% BSA, 51.3 ng/ul salmon testes DNA, 50 uM zinc acetate, 200 nM TF, 25 C, 1 h; high values mean tight binding; settings: protein: recombinant; tags: N-terminal polyhistidine and DsRed monomer fusion (pET32a); label: CyDye5-dUTP incorporated in the synthesized complementary strand; 3' TTTTT single-stranded linker to array surface; dsDNA, one strand shown
In short: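 Transcription factors were each fused at the N-terminus to a polyhistidine tag plus DsRed and expressed in E. coli BL21-CodonPlus before Ni–NTA purification. Binding to a double-stranded custom Agilent array was carried out with 200 nM protein at 25 °C for 1 h in PBS, 2% BSA, salmon testes DNA and 50 µM zinc acetate. The binding signal is per-feature fluorescence intensity, in arbitrary units, on an Axon 4000B scanner.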

Chain of OsWRKY34 (Q0JBA9 entry or part of it): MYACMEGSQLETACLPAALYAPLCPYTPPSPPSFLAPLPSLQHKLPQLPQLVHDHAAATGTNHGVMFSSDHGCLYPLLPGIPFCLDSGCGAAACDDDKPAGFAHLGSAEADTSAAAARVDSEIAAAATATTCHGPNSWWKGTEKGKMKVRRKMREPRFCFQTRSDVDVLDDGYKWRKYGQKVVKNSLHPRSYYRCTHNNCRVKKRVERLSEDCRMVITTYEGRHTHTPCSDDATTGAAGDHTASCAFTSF

Row | Sequence | binding signal
1 | GAAGTGATGAATATATTAAACTGGTTTGGCTATTATTTCCCGGAGTCACCTAGTGCAG | 8360 fluorescence intensity (a.u.)
2 | AACTTTTTGATATACGCTCGATCATTCATCTTATTGAATACGGAGTCACCTAGTGCAG | 8030 fluorescence intensity (a.u.)
3 | CAACAGACTCTTCCCCTTCGCTCGCTCGCCTCCTCTTTCCCGGAGTCACCTAGTGCAG | 8220 fluorescence intensity (a.u.)
4 | CCTACTTGTTGGCTTCTATCTCCTGTTAATTAATTTCTCACGGAGTCACCTAGTGCAG | 8450 fluorescence intensity (a.u.)
5 | TCGACAATGTCACTCCATCATATCATGGCCAAAATATAACCGGAGTCACCTAGTGCAG | 8140 fluorescence intensity (a.u.)
6 | CATTACCGCCACCTTCGATGCCGCCGCCTGCCGCTACCCGCGGAGTCACCTAGTGCAG | 8580 fluorescence intensity (a.u.)
7 | ACACCATGTTTCCACATTGCATTTCCTTCTGTTTTTTCTTCGGAGTCACCTAGTGCAG | 17600 fluorescence intensity (a.u.)
8 | TTTTAAACATGTTTGACCGTTCGTCTTATTCAAAAAATTTCGGAGTCACCTAGTGCAG | 8310 fluorescence intensity (a.u.)
9 | TTGACACCGTTAACTTTTTAGCATATGTTTGACCGTTCATCGGAGTCACCTAGTGCAG | 9610 fluorescence intensity (a.u.)
10 | AAACACCAGCGCGGCCCTCGCCCTCGCCGTCGCCATTTCCCGGAGTCACCTAGTGCAG | 8520 fluorescence intensity (a.u.)
11 | AGGTTATTTTTTCCTTACCTTTTTTTTTTCTGATACTACTCGGAGTCACCTAGTGCAG | 9920 fluorescence intensity (a.u.)
12 | GGGGATTTGGGGAGACTTTTGGAGGGGAGGAGAGAGGGCGCGGAGTCACCTAGTGCAG | 19700 fluorescence intensity (a.u.)
13 | TATAATTTTGTGCTAATATGCATTTTCCTTGTTTTGTTTACGGAGTCACCTAGTGCAG | 11300 fluorescence intensity (a.u.)
14 | AACGATGACGACGTGTGCGCGCTGTTGTTTTTTTGTCCCACGGAGTCACCTAGTGCAG | 19700 fluorescence intensity (a.u.)
15 | TGGGGTATGTGTGCTTGGTTATGTGTGCATCTTAGTTATACGGAGTCACCTAGTGCAG | 19300 fluorescence intensity (a.u.)
16 | AACTATTTTTTTATGGGTTTGTTGTGTAGATCATGTAGCACGGAGTCACCTAGTGCAG | 11100 fluorescence intensity (a.u.)
17 | GAAAGATGATTTGGCAAGTAAATAAATAAGAAAAGAGAAGCGGAGTCACCTAGTGCAG | 62600 fluorescence intensity (a.u.)
18 | TTCACAGTGTAGTTGTTTTATTTAGCCAGTATTTTTTTTTCGGAGTCACCTAGTGCAG | 8820 fluorescence intensity (a.u.)
19 | CGGTTGCTCCTTTGCCTAATCACTCAATTCCAGTAACTTTCGGAGTCACCTAGTGCAG | 8760 fluorescence intensity (a.u.)
20 | GTTGGGGAGAAGGGGTGGTAAAATTTCTGGTATTATGGTTCGGAGTCACCTAGTGCAG | 11700 fluorescence intensity (a.u.)

Row | Sequence | binding signal
21 | AGAAGGGAAGGGGAGGGGAGGGCGGGACGCCGGCCGGAGCCGGAGTCACCTAGTGCAG | 10200 fluorescence intensity (a.u.)
22 | GGGTTGGTTCCTGCCTCTCGAGTCTCAGCAAGTGTGTCACCGGAGTCACCTAGTGCAG | 11500 fluorescence intensity (a.u.)
23 | GGTGGGTGGGCATTTGCAACAAAATAACTTACGGGGTGGACGGAGTCACCTAGTGCAG | 17000 fluorescence intensity (a.u.)
24 | TCTTATATGTTATGCAAGTATGTTTCTATCTCGTATCTTCCGGAGTCACCTAGTGCAG | 16500 fluorescence intensity (a.u.)
25 | TGTATTTGACTGTTACTGCTTTTGGATTTTGTTTCATTTTCGGAGTCACCTAGTGCAG | 17500 fluorescence intensity (a.u.)
26 | AAAGCCGTCGTATTGTCATCCGCCGCTCGCTGACTCATTCCGGAGTCACCTAGTGCAG | 8310 fluorescence intensity (a.u.)
27 | GGAAGATTACCCTGTTTACCACTCACTGTACGATGATTATCGGAGTCACCTAGTGCAG | 9260 fluorescence intensity (a.u.)
28 | GGATCGCGTGGTTTGTGTCGTGTCTTTGCATACGGCGACACGGAGTCACCTAGTGCAG | 8300 fluorescence intensity (a.u.)
29 | TTGTCTTCCTTTGTTTCGACTGGTCCAGTTTCGTCCTCTCCGGAGTCACCTAGTGCAG | 10300 fluorescence intensity (a.u.)
30 | AAATGTGGTTTTGATGGTTTCCAACATATATTTATCGGTTCGGAGTCACCTAGTGCAG | 8570 fluorescence intensity (a.u.)
31 | TATTAGTGTTTTATTTTCACCGGTTAATATTTTTGTTCTTCGGAGTCACCTAGTGCAG | 8880 fluorescence intensity (a.u.)
32 | TAGATGATGCTGTTAACTTTTTCTCACATGTTTGACCATTCGGAGTCACCTAGTGCAG | 12700 fluorescence intensity (a.u.)
33 | GTTCTTTTGGGCAATCTCGTCTGTATTCCTTTGTCGTCTACGGAGTCACCTAGTGCAG | 10800 fluorescence intensity (a.u.)
34 | GGGGCGGCAGTGGATGGCGGTTGGGCGGCGGTGCGGGGAGCGGAGTCACCTAGTGCAG | 12200 fluorescence intensity (a.u.)
35 | TGAAGGGCGGGAGGGGCGTTGCGCGGGAGTGGCCGCGCGGCGGAGTCACCTAGTGCAG | 8670 fluorescence intensity (a.u.)
36 | CAAACTTCTAATTTTTCCGTCACATCAAATGTTTGGATATCGGAGTCACCTAGTGCAG | 34900 fluorescence intensity (a.u.)
37 | GGGCCTATAACTGTAGTTCCATCACGTCTCTCTGTACGTTCGGAGTCACCTAGTGCAG | 8820 fluorescence intensity (a.u.)
38 | CCTCGCTCTCCATGGTGGTGGTGGTGGTCAGGTGGTGGGGCGGAGTCACCTAGTGCAG | 18800 fluorescence intensity (a.u.)
39 | TGGGATGTATTTGAGTTGTGATGCATTTCTTTTAGGATTTCGGAGTCACCTAGTGCAG | 8310 fluorescence intensity (a.u.)
40 | TGTGGGTATGGGGATGATTTTGTACCCGTGATAGGTGTGGCGGAGTCACCTAGTGCAG | 13100 fluorescence intensity (a.u.)

Row | Sequence | binding signal
41 | GCTTCTCCATCTCGCATCTGCTGCCTCCTAATTTGCTTCGCGGAGTCACCTAGTGCAG | 10000 fluorescence intensity (a.u.)
42 | TACACCGTCCCAACCGGCTTTGTTTGACTTGTCCGACCAGCGGAGTCACCTAGTGCAG | 8330 fluorescence intensity (a.u.)
43 | ACCGGTGGCTTTGTTTGGTTCCACGGTCTTCAGGTTGGGACGGAGTCACCTAGTGCAG | 8130 fluorescence intensity (a.u.)
44 | GGCCATGCTTGAATCTCTCGCCTGACATTCAGACTTCAGACGGAGTCACCTAGTGCAG | 8390 fluorescence intensity (a.u.)
45 | TTTTCTCTGTTTACTTTTTTTTTATTATTTTTTTGCGCCGCGGAGTCACCTAGTGCAG | 8240 fluorescence intensity (a.u.)
46 | CCTTCTTTCCCTTTTCCCATCTGGCAAGATTTTTCTTATTCGGAGTCACCTAGTGCAG | 9610 fluorescence intensity (a.u.)
47 | CCCACCATTTTATATTATAAGCTGTTTGACTTTTTCTTAACGGAGTCACCTAGTGCAG | 13100 fluorescence intensity (a.u.)
48 | AAACTGGGCCATATCGGTTGGTTTTTGCTCTCTACGTCTCCGGAGTCACCTAGTGCAG | 9280 fluorescence intensity (a.u.)
49 | CCGGTCGTTTCCCGTATTGTTGGCATATATGTACACGGAGCGGAGTCACCTAGTGCAG | 8030 fluorescence intensity (a.u.)
50 | CATCCTCCTTCCGGAACCTTCTAGAAGGTTCTCCTCGTACCGGAGTCACCTAGTGCAG | 8530 fluorescence intensity (a.u.)
51 | GCTCTTTGGCCTGCTTCAGCCTTCAGCTTCTCCATGGTTTCGGAGTCACCTAGTGCAG | 10700 fluorescence intensity (a.u.)
52 | GTTTCAGGTTTTTGCAGCCAACAGTTTTGCTGATTTTTTACGGAGTCACCTAGTGCAG | 9480 fluorescence intensity (a.u.)
53 | GGAGGGGCGGTGGCCGCCGGCGGCCCGCGCGGCGGGAGCGCGGAGTCACCTAGTGCAG | 9240 fluorescence intensity (a.u.)
54 | CGGGTTTGATTTGATTTGATTTTGATTTTGATTTGCTTCTCGGAGTCACCTAGTGCAG | 8190 fluorescence intensity (a.u.)
55 | CATATATTGGTGTTGTGTGTGGGTGGGTGGGGCGGTGCTTCGGAGTCACCTAGTGCAG | 30900 fluorescence intensity (a.u.)
56 | GACTGAGCTTTGTGGGTGGGTTGGTTGGTTGGTTATACAACGGAGTCACCTAGTGCAG | 30500 fluorescence intensity (a.u.)
57 | TTAATACTTACTACTTGTCTGCTTTGAGTTTTTTGTTTAACGGAGTCACCTAGTGCAG | 9060 fluorescence intensity (a.u.)
58 | CTACTGCTTTCTTTCTTTCTCTATTGCAGTCTACCTCCTACGGAGTCACCTAGTGCAG | 11400 fluorescence intensity (a.u.)
59 | CTCATCCGAGTGGGTGGGCGGGGAGAGATCTAGGGCTTGCCGGAGTCACCTAGTGCAG | 11700 fluorescence intensity (a.u.)
